# Measured values reported in publication PMC4552634, “A New Set of Chemical Starting Points with Plasmodium falciparum Transmission-Blocking Potential for Antimalarial Drug Discovery” (PLoS ONE, 2015).
# The whole screen tested about 13,000 compounds, of which about 3,200 (25%) showed an effect of 50% or more. The list shows a part of the results.
# System: P. falciparum stage V gametocytes
# Set-up: BacTiter-Glo ATP luminescence viability of purified stage V gametocytes in 384-well plates, per cent inhibition versus DMSO
# Details: 48 h, 5 µM; inhibitor
row,Structure (SMILES),% Inhibition [%]
1,Cc1cc2ccc(CNCCc3ccccc3Br)cc2nc1N [TCMDC-138094],34.17
2,Cc1sc(CNCCCNc2cc(=O)c3ccccc3[nH]2)c(C(F)(F)F)c1C [TCMDC-140906],5.874
3,CN1CC=C(c2c[nH]c3ccc(OCc4ccccc4)cc23)CC1 [TCMDC-132113],-6.135
4,Cn1ccnc1Sc1ncccc1[N+](=O)[O-] [TCMDC-123944],5.094
5,COc1ccc2cc(-c3nc(-c4c(Cl)cccc4Cl)[nH]c3-c3ccnc(NCCCN4CCN(C)CC4)c3)ccc2c1 [TCMDC-141250],55.44
6,c1ccc(-c2[nH]ncc2Nc2ccnc3ccccc23)nc1 [TCMDC-138641],-8.718
7,Cc1cccc2nc(-c3ccc(-c4cccc(CN5CCN(c6ccc(C#N)cn6)CC5)c4)s3)[nH]c12.O=C(O)C(F)(F)F [TCMDC-133111],-25.75
8,CC(C)CCNC(=N)Nc1ccc(OCCCOc2ccc(NC(=N)NCCC(C)C)cc2)cc1 [TCMDC-137615],100.2
9,CS(=O)(=O)c1cccc(-c2cnc(N)c3cc(-c4ccc5c(c4)OCO5)ccc23)c1 [TCMDC-134515],-1.728
10,Cc1cccc2[nH]c(-c3ccc(-c4ccc(CN5CCN(CCO)CC5)cc4)s3)nc12 [TCMDC-133027],2.277
11,CCOc1ccccc1CNc1nccc(NCCc2cn(C)c3ccccc23)n1 [TCMDC-135123],47.81
12,Cc1nc(-c2cccc(C(=O)NC3CCC(CCN4CCc5ccc(-c6cccnc6)cc5CC4)CC3)c2)no1 (stereo not drawn) [TCMDC-140228],-46.69
13,CC(=O)NCC(=O)NC1=NC(C)(C)N(OCc2ccc3ccccc3c2)C(N)=N1 [TCMDC-131579],9.815
14,COc1ccc2c(c1)C(C)(CCCN(C)C)C(=O)N2C (stereo not drawn) [TCMDC-138945],13.31
15,COc1ccc(C(=O)N2CCC3(CC2)C(=O)N(CC(=O)NCC2CCCCC2)CN3c2ccccc2)cc1 [TCMDC-125171],3.565
16,CNC(=O)c1ccccc1Nc1nc(Nc2ccc(N3CCOCC3)cc2)ncc1Cl [TCMDC-134144],-63.52
17,CCCC(=O)Nc1ccc(Cl)c(NC(=O)COc2cc(C)ccc2C(C)C)c1 [TCMDC-123706],-6.515
18,CC(C)(C)c1ccc(S(=O)(=O)Nc2ccccc2Cn2nc(N3CCNCC3)ccc2=O)cc1 [TCMDC-132579],45.07
19,O=C1O[C@H](c2ccccc2)[C@H](c2ccccc2)N(C(=O)OCc2ccccc2)[C@H]1Cc1ccccc1C1CCCC1 [TCMDC-137303],5.453
20,CCc1ccc(C2CCN(CCCCNC(=O)c3ccc(-c4ccc(C#N)cc4)cc3)CC2)c(OCCO)c1 [TCMDC-138765],-6.555
21,CC(C)CCN=C(N)c1ccc(OCCCCCOc2ccc(C(N)=NCCC(C)C)cc2)cc1 [TCMDC-137618],62.8
22,COc1cc2c(OC)cccc2cc1CNCCCCCCNCc1cc2cccc(OC)c2cc1OC [TCMDC-137945],1.634
23,O=C(c1cc(-c2cccs2)[nH]n1)N1CCN(S(=O)(=O)c2ccc(Br)cc2)CC1 [TCMDC-124703],15.64

row,Structure (SMILES),% Inhibition [%]
1,O=C(NCCCCN1CCC(c2cccc3ccccc23)CC1)c1ccc(NC(=O)c2ccc(Cl)cc2)cc1 [TCMDC-138340],-11.24
2,N=C(N)c1ccc(-c2cc(-c3cccc(C(=N)N)c3)on2)cc1 [TCMDC-137264],7.482
3,CCOC(=O)c1ccc(-c2cnoc2-c2cc(CC)c(OC)cc2O)o1 [TCMDC-124201],-15.35
4,c1ccc(-c2cc(NCCCCNc3cc(-c4ccccc4)nc4ccccc34)c3ccccc3n2)cc1 [TCMDC-137738],98.03
5,Cc1cc(N2CCC(NS(=O)(=O)c3cccc4cccnc34)CC2)nc(Nc2cccc(C#N)c2)n1 [TCMDC-134212],-0.7992
6,CCCC(C)N(Cc1ccc(C(C)(C)C)cc1)C(=O)c1ccc(OC)cc1 (stereo not drawn) [TCMDC-139782],14.81
7,O=C(Cc1ccc(NC(=O)c2ccc(O)c(-c3ccc(Cl)c(Cl)c3)c2)cc1)NCc1cccc(C(F)(F)F)c1 [TCMDC-140835],-7.918
8,O=C(/C=C/c1c(Cl)cccc1Cl)NC1CCC(CN2CCC(c3c[nH]c4ccncc34)CC2)CC1 (stereo not drawn) [TCMDC-140220],108.5
9,COc1ccc(Nc2nc(NC3CCCC3)cc(-c3ccc(OC)cc3)n2)cc1 [TCMDC-133468],-75.14
10,O=C(Nc1ccc(-c2ccccc2)cc1)Nc1cccc(Cn2cnc(N3CCCNCC3)cc2=O)c1 [TCMDC-133363],-19.33
11,Cn1cncc1C(=O)Nc1ccc(-c2cccc(-c3nc4ccc(C(F)(F)F)cc4[nH]3)c2)cc1 [TCMDC-137062],-23.24
12,COc1ccccc1C(C)NCC(=O)Nc1ccccc1Sc1ccccc1 (stereo not drawn) [TCMDC-124877],-2.069
13,Cc1[nH]c(C)c(-c2ccc(OCc3cc(F)cc(F)c3)nc2)c(=O)c1Br [TCMDC-135683],58.89
14,CN(C)c1ccnc2ccc(NC(=O)Nc3ccnc4ccccc34)cc12 [TCMDC-139749],70.09
15,COC(=O)CCCOc1cc(Cc2cnc(N)nc2N)cc(OC)c1OC [TCMDC-137557],8.428
16,CCOC(=O)C1=C(C)NC2=C(C(=O)CC(C)(C)C2)C1c1ccc(Br)cc1 (stereo not drawn) [TCMDC-124142],9.854
17,COc1ccc(C(=O)Nc2ccc(Cl)cc2C(=O)Nc2ccncc2)cc1 [TCMDC-123739],84.9
18,COc1ccc(-c2cnc3ccc(NCc4ccc(F)cc4)nn23)cc1OC [TCMDC-136675],53.19
19,COc1ccc(OCCCN2CCCCC2)cc1S(=O)(=O)c1ccc(OCc2ccc(C(F)(F)F)cc2)cc1 [TCMDC-132410],92.2
20,O=c1cc(NC[C@H]2CCC[C@@H]2NCc2cc(Br)cc(Br)c2)[nH]c2ccccc12 [TCMDC-139655],-0.8474
21,Cc1cc(N[C@@H](CC(C)C)C(=O)Nc2ccccc2)nc(NCc2ccccc2C)n1 [TCMDC-134912],-40.4
22,O=C1c2ccccc2C(=O)N1c1ccc(S(=O)(=O)N2CCOCC2)cc1 [TCMDC-125740],8.047
23,CS(=O)(=O)c1ccc(-c2cnc(N)c(-c3cccc(O)c3)c2)cc1 [TCMDC-133347],65.54

row,Structure (SMILES),% Inhibition [%]
1,COc1nc(-n2ccc(=N)cc2)nc2ccccc12 [TCMDC-131303],8.489
2,CN1CCN(c2ccc3nc(-c4ccc(Cc5cc(Cl)ccc5OCc5ccccc5)o4)[nH]c3c2)CC1 [TCMDC-136708],-32.6
3,CCCCOc1c(CCC)cc(Cc2cnc(N)nc2N)cc1CCC [TCMDC-137692],-41.23
4,CCOc1ccc(-c2nonc2NC(=O)c2ccccc2F)cc1OCC [TCMDC-125206],57.11
5,CC(=O)Nc1ccc(C(=O)Nc2cccc(-c3ccc(-c4nc5ccccc5[nH]4)s3)c2)cn1 [TCMDC-136821],24.61
6,CCOc1cc(C=NNc2nc(C)cc(-n3nc(C)cc3C)n2)ccc1O [TCMDC-124094],92.61
7,C=CC[C@H](C[C@H](O)[C@H](Cc1ccccc1)NC(=O)c1ccc(-n2cccn2)cc1)C(=O)NC1CCCCC1 [TCMDC-141420],10.16
8,N#Cc1cc(C(=O)Nc2ccccc2)c(N)nc1SCC(=O)Nc1ccc(Br)cc1 [TCMDC-124873],-53.64
9,Cc1cc2[nH]c(-c3ccc(C(=O)NCCCN4CCN(c5cccc(Cl)c5)CC4)cc3F)nc2cc1Cl [TCMDC-140029],-4.793
10,CCc1cn2c3c(cc(C(=O)N[C@@H](Cc4ccccc4)[C@H](O)CNC4CCCCC4)cc13)N(CC)S(=O)(=O)CC2 [TCMDC-135572],99.29
11,CCSc1ccccc1COc1c(C)nc(N)nc1N [TCMDC-131359],18.44
12,O=C(c1ccccc1[N+](=O)[O-])N(Cc1ccccc1)c1ccccn1 [TCMDC-125748],16.59
13,COc1cc2c(cc1C(F)(F)F)N(C(=O)Nc1ccc(Br)cn1)CC2 [TCMDC-139015],-19.75
14,CCCCC(=O)NC(c1cccs1)c1cc(Cl)c2cccnc2c1O (stereo not drawn) [TCMDC-123653],45.79
15,COc1ccc(C(=O)NC2CCN(c3ccnc4cc(Cl)ccc34)C2)cc1 (stereo not drawn) [TCMDC-133648],42.46
16,COc1cc2nc(N3CCC(CNC(=O)c4ccc(-c5ccc(C(=O)N(C)C)cc5C)cc4)CC3)nc(N3CCN(C)CC3)c2cc1OC [TCMDC-138724],15.4
17,CCCCCOc1c(CCC)cc(Cc2cnc(N)nc2N)cc1CCC [TCMDC-137287],-6.135
18,COc1ccccc1CCNc1nc(C)cc(N[C@@H](Cc2ccccc2)C(=O)NCCCOC(C)C)n1 [TCMDC-134861],55.12
19,COc1ccc(C(=O)COc2cccc(/C=C/C(=O)O)c2)cc1OC [TCMDC-137318],-6.983
20,c1ccc([C@H]2CN3CCSC3=N2)cc1 [TCMDC-125847],1.326
21,COc1ccc2nccc([C@@H](O)CN3CCC(NC(=O)/C=C/c4ccc5[nH]c(=O)ccc5c4)CC3)c2c1 [TCMDC-141032],-20.87
22,CC(=O)NCCNc1nccc(N2CCc3ncnc(Nc4ccc(OCc5cccc(F)c5)c(Cl)c4)c3C2)n1 [TCMDC-135392],4.041
23,N#Cc1cncc(-c2nc3c(N4CCC(N5CCCC5)CC4)cccc3n2CCNCc2ccccc2)c1 [TCMDC-133547],94.76
